From the supplement of paper PMC10849652
Targets with a hit are over-represented here; the source holds about 8,800 in all. About 0.5% of all pairs of compound and target were hits.

compound: CCCS(=O)(=O)Nc1ccc(F)c(C(=O)c2c[nH]c3ncc(-c4ccc(Cl)cc4)cc23)c1F [vemurafenib]; assay: log2 fold change, soluble protein after heating vs DMSO (PISA); higher = thermal stabilisation; K562 lysate, 10 uM; active = over 0.2 and 3.5 SD of the protein, either way, in both replicates (recomputed)
Method in brief: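 K562 pellets were dounce-homogenised in PBS pH 7.4 with 1 mM MgCl2, and the crude extract at 1 mg/mL protein was treated with 10 μM compound for 30 min. Aliquots were heated for 3 min across 48°C-58°C, pooled, and brought to 0.5% NP-40 at 4°C; soluble protein was the supernatant after 21,000xg for 90 min. Soluble protein was quantified by TMTpro 16plex LC-MS/MS with channel sums equalised, and reported as log2 fold change in thermal stability against DMSO controls, with values from duplicates.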

Chain of UniProt P26583 (P26583 whole entry, looked up): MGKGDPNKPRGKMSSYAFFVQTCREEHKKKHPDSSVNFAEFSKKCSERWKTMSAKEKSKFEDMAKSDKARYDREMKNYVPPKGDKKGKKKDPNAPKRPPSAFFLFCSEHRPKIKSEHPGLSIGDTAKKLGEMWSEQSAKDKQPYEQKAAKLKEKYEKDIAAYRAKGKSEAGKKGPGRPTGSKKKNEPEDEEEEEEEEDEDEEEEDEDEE
Chain of UniProt Q58FG1 (Q58FG1 whole entry, looked up): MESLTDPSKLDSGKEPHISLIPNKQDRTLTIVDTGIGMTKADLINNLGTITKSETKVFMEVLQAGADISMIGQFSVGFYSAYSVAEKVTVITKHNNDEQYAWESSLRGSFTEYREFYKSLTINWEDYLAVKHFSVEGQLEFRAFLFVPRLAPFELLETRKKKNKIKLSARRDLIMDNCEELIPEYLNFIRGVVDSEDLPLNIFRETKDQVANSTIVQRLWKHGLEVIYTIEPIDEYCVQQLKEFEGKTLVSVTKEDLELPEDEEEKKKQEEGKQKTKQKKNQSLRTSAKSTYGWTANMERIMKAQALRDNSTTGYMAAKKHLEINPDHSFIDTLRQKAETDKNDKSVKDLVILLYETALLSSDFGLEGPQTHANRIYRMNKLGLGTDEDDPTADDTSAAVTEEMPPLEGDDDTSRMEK
Chain of UniProt Q9NVH2 (Q9NVH2 whole entry, looked up): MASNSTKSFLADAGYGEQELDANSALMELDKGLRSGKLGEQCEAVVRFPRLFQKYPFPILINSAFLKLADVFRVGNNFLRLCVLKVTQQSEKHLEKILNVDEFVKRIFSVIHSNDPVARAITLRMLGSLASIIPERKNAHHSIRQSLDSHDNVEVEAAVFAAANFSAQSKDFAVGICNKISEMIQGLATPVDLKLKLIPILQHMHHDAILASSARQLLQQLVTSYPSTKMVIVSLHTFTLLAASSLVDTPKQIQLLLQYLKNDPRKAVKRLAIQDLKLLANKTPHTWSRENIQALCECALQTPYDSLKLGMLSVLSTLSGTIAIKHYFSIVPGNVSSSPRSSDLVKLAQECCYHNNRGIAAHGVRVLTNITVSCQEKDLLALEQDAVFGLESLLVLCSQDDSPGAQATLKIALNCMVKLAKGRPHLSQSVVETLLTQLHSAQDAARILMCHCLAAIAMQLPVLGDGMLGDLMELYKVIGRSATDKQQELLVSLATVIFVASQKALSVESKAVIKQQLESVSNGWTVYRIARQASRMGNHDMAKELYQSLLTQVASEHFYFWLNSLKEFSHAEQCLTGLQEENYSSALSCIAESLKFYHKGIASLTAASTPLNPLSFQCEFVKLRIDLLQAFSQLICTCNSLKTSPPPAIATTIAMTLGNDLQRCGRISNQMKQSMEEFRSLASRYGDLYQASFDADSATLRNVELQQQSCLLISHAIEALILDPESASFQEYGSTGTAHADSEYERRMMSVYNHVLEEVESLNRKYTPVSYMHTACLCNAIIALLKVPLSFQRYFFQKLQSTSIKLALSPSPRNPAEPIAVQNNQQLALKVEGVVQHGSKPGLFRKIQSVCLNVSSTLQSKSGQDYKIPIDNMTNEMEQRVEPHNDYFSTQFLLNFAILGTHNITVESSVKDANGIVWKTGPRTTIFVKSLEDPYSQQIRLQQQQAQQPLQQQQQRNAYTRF
Chain of UniProt P49448 (P49448 whole entry, looked up): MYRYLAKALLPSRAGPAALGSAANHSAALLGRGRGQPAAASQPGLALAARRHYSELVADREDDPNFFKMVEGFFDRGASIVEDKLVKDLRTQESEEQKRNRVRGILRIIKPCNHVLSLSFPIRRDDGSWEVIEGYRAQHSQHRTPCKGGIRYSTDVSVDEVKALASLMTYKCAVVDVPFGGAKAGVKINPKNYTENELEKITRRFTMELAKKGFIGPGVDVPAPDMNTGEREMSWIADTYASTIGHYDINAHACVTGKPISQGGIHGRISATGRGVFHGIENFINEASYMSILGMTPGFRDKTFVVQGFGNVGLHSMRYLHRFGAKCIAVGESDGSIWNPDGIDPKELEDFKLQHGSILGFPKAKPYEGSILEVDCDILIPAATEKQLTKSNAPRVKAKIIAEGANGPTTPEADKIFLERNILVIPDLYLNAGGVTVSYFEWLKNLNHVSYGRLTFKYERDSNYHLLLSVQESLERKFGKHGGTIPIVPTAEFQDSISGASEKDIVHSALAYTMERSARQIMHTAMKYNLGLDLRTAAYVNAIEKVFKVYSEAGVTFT
Chain of UniProt Q15046 (Q15046 whole entry, looked up): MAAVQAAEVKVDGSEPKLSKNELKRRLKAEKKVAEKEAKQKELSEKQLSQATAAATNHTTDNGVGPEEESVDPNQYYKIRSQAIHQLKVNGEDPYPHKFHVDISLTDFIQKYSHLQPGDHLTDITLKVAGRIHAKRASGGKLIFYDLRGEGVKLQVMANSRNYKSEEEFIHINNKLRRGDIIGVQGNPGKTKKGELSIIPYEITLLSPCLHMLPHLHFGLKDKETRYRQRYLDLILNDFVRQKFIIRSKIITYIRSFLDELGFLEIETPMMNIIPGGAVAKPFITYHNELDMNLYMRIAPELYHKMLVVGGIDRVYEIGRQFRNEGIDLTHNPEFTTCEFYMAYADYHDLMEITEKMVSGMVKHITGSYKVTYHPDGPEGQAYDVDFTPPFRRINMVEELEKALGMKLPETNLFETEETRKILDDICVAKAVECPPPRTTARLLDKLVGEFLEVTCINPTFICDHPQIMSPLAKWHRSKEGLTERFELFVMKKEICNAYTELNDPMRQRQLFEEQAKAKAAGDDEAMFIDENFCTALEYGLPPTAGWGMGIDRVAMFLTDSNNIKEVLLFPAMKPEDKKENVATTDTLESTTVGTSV
Chain of UniProt Q9Y5Q8 (Q9Y5Q8 whole entry, looked up): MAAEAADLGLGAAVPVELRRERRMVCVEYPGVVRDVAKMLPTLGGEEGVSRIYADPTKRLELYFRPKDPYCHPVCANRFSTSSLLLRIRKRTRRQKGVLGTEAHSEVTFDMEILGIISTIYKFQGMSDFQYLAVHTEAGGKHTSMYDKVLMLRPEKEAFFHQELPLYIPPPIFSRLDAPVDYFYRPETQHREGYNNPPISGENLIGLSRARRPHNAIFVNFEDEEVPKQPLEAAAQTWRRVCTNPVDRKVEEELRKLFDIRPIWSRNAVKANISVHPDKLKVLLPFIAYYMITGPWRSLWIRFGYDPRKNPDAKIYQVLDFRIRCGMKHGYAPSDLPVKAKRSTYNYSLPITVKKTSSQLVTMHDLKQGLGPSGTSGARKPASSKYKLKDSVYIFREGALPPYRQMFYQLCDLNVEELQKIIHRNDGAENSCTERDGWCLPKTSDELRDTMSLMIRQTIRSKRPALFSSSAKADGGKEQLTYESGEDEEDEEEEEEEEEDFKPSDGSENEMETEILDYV
Chain of UniProt P04792 (P04792 whole entry, looked up): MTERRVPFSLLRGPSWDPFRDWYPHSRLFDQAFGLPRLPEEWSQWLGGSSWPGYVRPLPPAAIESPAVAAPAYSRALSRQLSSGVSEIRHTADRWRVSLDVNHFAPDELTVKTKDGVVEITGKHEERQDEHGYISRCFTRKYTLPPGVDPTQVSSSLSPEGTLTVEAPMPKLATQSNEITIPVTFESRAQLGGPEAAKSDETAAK
Chain of UniProt O15357 (O15357 whole entry, looked up): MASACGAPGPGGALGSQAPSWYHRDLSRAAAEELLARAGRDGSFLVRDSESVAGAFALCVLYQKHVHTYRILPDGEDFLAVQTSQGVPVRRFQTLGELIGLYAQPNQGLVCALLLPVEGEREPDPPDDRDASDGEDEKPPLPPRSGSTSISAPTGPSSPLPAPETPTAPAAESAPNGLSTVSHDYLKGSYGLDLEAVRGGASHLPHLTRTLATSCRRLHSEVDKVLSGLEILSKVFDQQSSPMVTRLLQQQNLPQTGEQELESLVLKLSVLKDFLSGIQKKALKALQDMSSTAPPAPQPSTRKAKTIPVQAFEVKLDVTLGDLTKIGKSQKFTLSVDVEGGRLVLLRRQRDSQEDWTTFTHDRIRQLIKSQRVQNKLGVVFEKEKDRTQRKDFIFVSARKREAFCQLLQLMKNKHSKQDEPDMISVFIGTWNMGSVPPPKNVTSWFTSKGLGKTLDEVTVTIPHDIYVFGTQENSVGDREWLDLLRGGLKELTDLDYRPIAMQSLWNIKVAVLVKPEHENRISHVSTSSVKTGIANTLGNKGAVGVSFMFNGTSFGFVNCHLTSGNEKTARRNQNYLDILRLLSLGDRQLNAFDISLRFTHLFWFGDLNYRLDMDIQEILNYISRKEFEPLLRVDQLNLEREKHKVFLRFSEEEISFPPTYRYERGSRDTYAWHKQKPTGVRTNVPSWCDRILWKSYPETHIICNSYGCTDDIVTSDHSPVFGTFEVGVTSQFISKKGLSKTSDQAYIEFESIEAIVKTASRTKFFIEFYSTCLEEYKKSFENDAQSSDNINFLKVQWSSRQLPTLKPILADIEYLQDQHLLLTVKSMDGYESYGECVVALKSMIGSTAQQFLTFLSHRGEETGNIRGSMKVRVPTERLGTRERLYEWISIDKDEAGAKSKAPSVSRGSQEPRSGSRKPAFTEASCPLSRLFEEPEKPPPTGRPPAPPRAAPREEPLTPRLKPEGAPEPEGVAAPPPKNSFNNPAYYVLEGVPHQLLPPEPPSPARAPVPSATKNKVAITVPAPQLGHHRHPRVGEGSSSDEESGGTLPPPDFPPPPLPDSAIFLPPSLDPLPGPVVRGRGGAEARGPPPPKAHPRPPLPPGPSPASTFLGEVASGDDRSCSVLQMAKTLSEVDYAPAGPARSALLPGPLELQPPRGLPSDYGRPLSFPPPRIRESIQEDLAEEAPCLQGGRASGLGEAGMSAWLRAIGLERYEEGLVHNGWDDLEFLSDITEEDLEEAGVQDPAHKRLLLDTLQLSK
Chain of UniProt Q9H6K1 (Q9H6K1 whole entry, looked up): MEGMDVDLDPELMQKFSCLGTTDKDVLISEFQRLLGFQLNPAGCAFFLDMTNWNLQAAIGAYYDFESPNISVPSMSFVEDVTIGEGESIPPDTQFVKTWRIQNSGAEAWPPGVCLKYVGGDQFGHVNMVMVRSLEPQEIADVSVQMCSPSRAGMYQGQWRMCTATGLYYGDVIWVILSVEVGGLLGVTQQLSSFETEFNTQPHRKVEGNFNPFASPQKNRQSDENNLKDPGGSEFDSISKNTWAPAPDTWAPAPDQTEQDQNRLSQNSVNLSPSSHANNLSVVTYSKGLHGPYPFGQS

log2 fold change, inactive:
GLYR1 (UniProt Q49A26) -0.059
HMGCS1 (UniProt Q01581) 0.008
GSTM4 (UniProt Q03013) 0.055
KARS1 (UniProt Q15046) 0.003
GTF2H4 (UniProt Q92759) -0.047
HAUS7 isoform 2 (UniProt Q99871) -0.054
GSE1 (UniProt Q14687) -0.018
INTS10 (UniProt Q9NVR2) -0.008
GMDS (UniProt O60547) 0.057
HDHD5 (UniProt Q9BXW7) -0.033
GLUD2 (UniProt P49448) 0.177
ILKAP (UniProt Q9H0C8) -0.037
HSPA14 (UniProt Q0VDF9) 0.023
GLUL (UniProt P15104) -0.055
GSK3A (UniProt P49840) -0.013
GRK6 isoform 2 (UniProt P43250) 0.102
GRK2 (UniProt P25098) -0.019
KDM5C (UniProt P41229) 0.001
ILK (UniProt Q13418) 0.029
HLTF (UniProt Q14527) -0.008
INTS7 (UniProt Q9NVH2) -0.059
ICAM2 (UniProt P13598) -0.036
HSP90AA4P (UniProt Q58FG1) -0.002
HMGB2 (UniProt P26583) 0.003
HDAC3 (UniProt O15379) 0.035
GTF3C5 isoform 3 (UniProt Q9Y5Q8) 0.024
ISY1 isoform 1 (UniProt Q9ULR0) -0.186
HEATR6 (UniProt Q6AI08) 0.052
H4C1 (UniProt P62805) -0.013
ILRUN (UniProt Q9H6K1) -0.012
ISCA1 isoform 2 (UniProt Q9BUE6) 0.007
KDM5B isoform 2 (UniProt Q9UGL1) 0.043
INTS3 (UniProt Q68E01) 0.038
GSTCD (UniProt Q8NEC7) 0.028
HSPB1 (UniProt P04792) -0.001
INPPL1 (UniProt O15357) 0.023
